According to ChEMBL document CHEMBL4513154, “CO-ADD screening of Jain University (India) compounds”:
Measured potencies and affinities stand elsewhere.

Assays:
Klebsiella pneumoniae = details: Concentration 32 ug.mL-1; ASSAY_TEST Inhibition of Bacterial Growth; detection method Absorption (OD600); MEDIA CAMHB; plate type 384well; NBS; CORNING #3640; time 18 hr
Candida albicans = details: 32 ug/mL
Cryptococcus neoformans = details: Concentration 32 ug.mL-1; ASSAY_TEST Inhibition of Fungal Growth; detection method Resazurin; Absorption (OD600-OD570); plate type 384well; NBS; CORNING #3640

Row | SMILES | Inhibition (Klebsiella pneumoniae) [%] | Inhibition (Candida albicans) [%] | Inhibition (Cryptococcus neoformans) [%]
1 | Clc1ccc(Cn2c(-c3cscn3)nc3ccccc32)cn1 | 12.39 | 0.69 | -39.39
2 | Clc1ccc2c(c1)nc(-c1cscn1)n2Cc1ccc(Cl)nc1 | -1.17 | 2.99 | -29.64
3 | Clc1ccc(Cn2c(-c3cscn3)nc3c(Cl)cccc32)cn1 | 14.39 | 1.41 | -19.98
